Data as given in PubChem BioAssay AID360 (National Center for Advancing Translational Sciences (NCATS), 2006).
About 550 (1.1%) of roughly 48,000 compounds were called active. Another 4% or so got no clear call; they are omitted. Cut-off read from the data, not from the text of the source: active = potency below about 15 µM; inconclusive = mostly about 16 µM to 33 µM; inactive = weaker than that. For the sample, actives were picked, then their nearest neighbours and some compounds at random.

molecular target: Lysosomal acid glucosylceramidase (Homo sapiens) (UniProt P04062); assay: Glucocerebrosidase; conditions: purified enzyme, resorufin glucoside fluorescence (screen aimed at inhibitors), 20 min;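 note: the screen sought inhibitors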
Sequence (P04062 whole entry, looked up): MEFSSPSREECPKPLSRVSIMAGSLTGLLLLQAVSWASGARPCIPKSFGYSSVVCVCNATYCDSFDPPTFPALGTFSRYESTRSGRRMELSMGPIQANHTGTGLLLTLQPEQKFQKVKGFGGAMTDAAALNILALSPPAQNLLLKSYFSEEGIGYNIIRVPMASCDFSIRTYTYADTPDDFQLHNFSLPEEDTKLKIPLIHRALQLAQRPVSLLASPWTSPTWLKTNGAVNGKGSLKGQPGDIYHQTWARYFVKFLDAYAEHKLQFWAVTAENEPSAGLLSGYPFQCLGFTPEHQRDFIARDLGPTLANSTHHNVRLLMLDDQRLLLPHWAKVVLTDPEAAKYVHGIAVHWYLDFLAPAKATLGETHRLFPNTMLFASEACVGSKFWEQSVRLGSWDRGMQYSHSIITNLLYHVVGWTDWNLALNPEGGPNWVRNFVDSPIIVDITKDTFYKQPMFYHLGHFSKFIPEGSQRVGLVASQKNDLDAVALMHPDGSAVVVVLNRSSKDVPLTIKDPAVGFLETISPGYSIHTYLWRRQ
Outline: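 Compounds titrated against 0.2 nM normal enzyme, 30 uM resorufin beta-D-glucopyranoside substrate, citrate/phosphate buffer with taurocholate and tween-20, pH 5.9. Reaction ran 20 min at room temperature; fluorescence (Ex 548/Em 600) gave AC50.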
Potency is the fitted concentration of half-maximal effect.

Potency, inactive:
N#CC(C(N)=O)=C1CCC2(CC1)OCCCCO2 > 76.9 µM
Cc1noc(C)c1C(=O)NC(C)c1ccc2c(c1)OCO2 (stereo not given) > 76.9 µM
O=C(O)CCC(=O)N(Cc1ccco1)c1nc(-c2ccccc2)cs1 > 76.9 µM
CCNC(=O)CN(c1ccc(C)cc1)S(=O)(=O)c1ccc(SC)cc1 > 76.9 µM
COc1ccc(OC)c(NC(=O)CSc2nc3cccnc3n2C)c1 > 76.9 µM
CCc1c(C)nc(N)n2c(SCC(=O)N3CCN(c4ccccc4)CC3)nnc12 > 76.9 µM
Cc1ccc(S(=O)(=O)N2CCC(C(=O)N[C@@H](C)C(=O)NCc3ccccc3)CC2)cc1 > 76.9 µM
Cc1ccc(S(=O)(=O)N2CCN(C(=O)CCC(=O)NC3CCCc4ccccc43)CC2)cc1 (stereo not given) > 76.9 µM
CCC(=O)N(Cc1cc2cc(OC)ccc2[nH]c1=O)c1ccccc1C > 76.9 µM
CS(=O)(=O)N(CC(=O)N1CCN(c2cccc(Cl)c2)CC1)c1ccccc1 > 76.9 µM
Cc1ccc(C(C(=O)NC2CCCC2)N(Cc2ccco2)C(=O)CCC(=O)Nc2ccccn2)cc1 (stereo not given) > 76.9 µM
Cc1nc(NC(CC(C)C)C(=O)O)c2nc(C)oc2n1 (stereo not given) > 76.9 µM
CCn1nnc(NC(=O)c2cc(Cl)c(OC)c(Cl)c2)n1 > 76.9 µM
O=C1N(Cc2ccc3c(c2)OCO3)c2ccccc2C1(O)c1c[nH]c2ccccc12 (stereo not given) > 76.9 µM
O=c1ccc2cc(S(=O)(=O)N3CCN(c4ccccc4)CC3)ccc2o1 > 76.9 µM
COc1ccc(N2CCN(CCNC(=O)CCN3C(=O)COc4ccccc43)CC2)cc1 > 76.9 µM
O=C(CSc1nnc(-c2ccccc2)o1)N1CCOCC1 > 76.9 µM
O=C1NC(c2cc3c(cc2Cl)OCO3)Oc2ccccc21 (stereo not given) > 76.9 µM
CCOC(=O)CSc1nnc(CNc2nc(-c3ccccc3)cs2)n1C > 76.9 µM
CC(C)CCNC(=O)CN(C(=O)Cn1nnc(-c2ccc(F)cc2)n1)C1CCCC1 > 76.9 µM
CN1CCC2(CC1)NC(=O)NC2=O > 76.9 µM
CCOC(=O)c1sc(NC(=S)n2cc(C)cn2)c(C(=O)OCC)c1C > 76.9 µM
CC(=O)Nc1ccc(S(=O)(=O)NCCc2ccccc2)cc1 > 76.9 µM
O=C(c1ccccc1-c1ccccc1)N1CCOCC1 > 76.9 µM
CCOc1ncccc1C(=O)OCc1cn2cc(Cl)ccc2n1 > 76.9 µM
COc1c(C)cccc1C(=O)Nc1cc(Cl)ccc1N1CCOCC1 > 76.9 µM
CCOC(=O)CSc1nnc(NC(=O)c2cccc(S(=O)(=O)N3CCCC3)c2)s1 > 76.9 µM
CC(C)(C)c1nc(NCC2CCCO2)c2nnn(Cc3ccccc3)c2n1 (stereo not given) > 76.9 µM
CCOc1ccc(CNC(=O)C2CCC(=O)N2C2CCCC2)cc1OC (stereo not given) > 76.9 µM
O=C(Cn1c(-c2ccccn2)nc2ccccc21)NCCN1CCOCC1 > 76.9 µM
O=c1[nH]nc(Cc2ccccn2)c2ccccc12 > 76.9 µM
Cc1cccc(-n2c(N)cc(=O)nc2SC(C)C(=O)NC2CCCCC2)c1 (stereo not given) > 76.9 µM
CC1(C)CC(=O)C2=C(C1)NCN(CCCN1CCOCC1)C2 > 76.9 µM
O=C(NCc1cn2ccsc2n1)Nc1ccc(Cl)cc1 > 76.9 µM
CCC(CC)c1nnc(NS(=O)(=O)Cc2ccccc2)s1 > 76.9 µM
CCOC(=O)c1cnc(-n2nc(C)cc2C)nc1-n1nc(C)cc1C > 76.9 µM
CSc1ncccc1C(=O)OCC(=O)N1CCOCC1 > 76.9 µM
CCn1c2c(c3ccc(OC)cc31)CCCC2=O > 76.9 µM
CC(C)[C@H](NC(=O)Nc1ccc(S(N)(=O)=O)cc1)C(=O)O > 76.9 µM
Cc1ccc(S(=O)(=O)N(C)CC(=O)N2CCc3ccccc32)cc1 > 76.9 µM
CCN(CC)S(=O)(=O)N1CCC(C(=O)NC(C)CCc2ccccc2)CC1 (stereo not given) > 76.9 µM

Potency, active:
Cc1ccc(C)c(NS(=O)(=O)c2cc(Br)cnc2N)c1 15.2 µM
CCc1nnc(NC(=O)c2ccc(S(=O)(=O)NC3CCCCC3)cc2)s1 9.65 µM
O=C(NCc1ccc(Cl)cc1)c1cc2c(nc3sccn32)s1 8.26 µM
CCC(c1nnnn1Cc1ccco1)N(CCc1ccccc1)Cc1cc2ccc(OC)cc2[nH]c1=O (stereo not given) 14.2 µM
